Several values for one entry are separate records, joined by “and”; a condition that tells them apart may be missing. Equal entries are not always repeated. Where two headings read alike, the source gives them in different places.

Here are results for 17 compounds from PMC5540273 (PLoS ONE, 2017).

What all share (details): concentration: 1 μM, replicates: in singlicate, n = 1
Experiment [1] deals with GRK4.
The test system of experiment [2] is GRK7.
Experiment [3] concerns GSK3A.
The subject of experiment [4] is GSK3B.
Experiment [5] relates to T1, HASPIN.
T1 construct: gene GSG2

The subject of experiment [6] is HCK.
Experiment [7] has as its system HIPK1.
The subject of experiment [8] is HIPK2.
The subject of experiment [9] is HIPK3.
Experiment [10] deals with HIPK4.
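Further: KINOMEscan kinase panel screen.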

For the compound `Cn1cc(-c2ccc3c(c2)CCN3C(=O)Cc2ccccc2Cl)c2c(N)ncnc21` [GSK2608885], the “%Inh” value in [1] is 0%; in experiment [2], 0%; in experiment [3] it was 0%; in experiment [4], 9%; in experiment [5], 0%; in experiment [6] it was 99.4%. The “%Inh” value in experiment [7] worked out at 0%; in [8] it was 0%; in experiment [9], 14%; in experiment [10], 36%.

Regarding `Cc1nnc(-c2ccc(C)c(-c3ccc(C(=O)Nc4ccc(NS(C)(=O)=O)cc4)cc3)c2)o1` [GW702865], the “%Inh” value amounted to 0% in experiment [1]; 0% in experiment [2]; 5% in experiment [3]; 0% in experiment [4]; 46% in [5]; 0% in [6]. In addition, the “%Inh” value came to 0% in experiment [7], 0% in experiment [8], 12% in experiment [9] and 0% in experiment [10].

On to `Cl.Cl.Cl.Fc1ccc(-c2ncn(C3CCNCC3)c2-c2ccnc(Nc3ccccc3)n2)cc1` [SB-238039], for which the “%Inh” value was 8% and 46% in experiment [1] (1 µM); 0% and 37% in experiment [2] (1 µM); 57% and 10% in experiment [3] (1 µM); 47% and 17% in experiment [4] (1 µM); 58% and 0% in [5] (1 µM); 65% and 34% in [6] (1 µM). Besides, the “%Inh” value in experiment [7] (1 µM) is 29% and 64%; in experiment [8] (1 µM), 31% and 30%; in experiment [9] (1 µM), 8% and 0%; in [10] (1 µM) it was 17% and 0%.

For `O=C(NCCCN1CCOCC1)c1cccc(Nc2nccc(Nc3ccc(Oc4ccccc4)cc3)n2)c1` [GW663929], the “%Inh” value is recorded as 0% in [1]; 0% in experiment [2]; 21% in [3]; 0% in experiment [4]; 0% in experiment [5]; 96.9% in [6]. The “%Inh” value in experiment [7] is reported as 14%; in experiment [8] it was 0%; in experiment [9], 0%; in [10], 5%.

As for `CC(C)(C)n1cnc2c(N)ncnc21` [SKF-97359], the “%Inh” value was determined as 5% in experiment [1]; 0% in [2]; 0% in experiment [3]; 0% in [4]; 65% in experiment [5]; 0% in experiment [6]. In addition, the “%Inh” value in experiment [7] worked out at 13%; in experiment [8], 16%; in experiment [9] it was 0%; in experiment [10], 0%.

Regarding `N#Cc1c(N2CCOCC2)sc(-c2ccn[nH]2)c1-c1ccc(Cl)cc1`, the “%Inh” value was 0% in experiment [1]; 26% in experiment [2]; 0% in experiment [3]; 0% in experiment [4]; 6% in experiment [5]; 28% in [6]. Also, the “%Inh” value in experiment [7] is recorded as 26%; in experiment [8], 16%; in experiment [9] it was 28%; in experiment [10], 0%.

For `O=C(NCCNc1ccnc(Nc2ccc(F)cc2)n1)c1cc2ccccc2s1` [GSK1379874], the “%Inh” value in experiment [1] was 0%; in [2], 0%; in experiment [3], 0%; in [4], 6%; in [5] it was 19%; in [6], 0%. The “%Inh” value in experiment [7], in experiment [8], in experiment [9] and in [10] was 0% each time.

In the case of `CC(C)(CN)c1nc(-c2ccc(Cl)c(O)c2)c(-c2ccncc2)[nH]1.O=C(O)C(F)(F)F` [SB-477794], the “%Inh” value in [1] is 0%; in experiment [2] it was 0%; in experiment [3] (1 µM), 49% and 58%; in experiment [4] (1 µM), 29% and 14%; in experiment [5] (1 µM), 58% and 57%; in experiment [6] (1 µM), 96.6% and 96%. Further, the “%Inh” value in experiment [7] is 0%; in experiment [8] (1 µM) it was 1% and 37%; in [9] (1 µM), 20% and 4%; in experiment [10] (1 µM), 0% and 13%.

In the case of `NS(=O)(=O)c1cccc(-c2ccc3ncc(N4CCOCC4)nc3c2)c1` [GSK1535721], the “%Inh” value was found to be 0% in experiment [1]; 0% in experiment [2]; 19% in experiment [3]; 0% in [4]; 36% in [5]; 0% in experiment [6]. Further, the “%Inh” value in [7] stood at 10%; in experiment [8] it was 0%; in [9] it was 1%; in experiment [10], 0%.

Regarding `Cc1ccc(C(=O)NCC(N)=O)cc1-n1c(C)cc(OCc2ccc(F)cc2F)c(Br)c1=O`, the “%Inh” value is on record as 0% in experiment [1]; 0% in experiment [2]; 58% in experiment [3]; 0% in experiment [4]; 0% in experiment [5]; 21% in experiment [6]. Also, the “%Inh” value in experiment [7] was 46%; in [8], 0%; in experiment [9], 0%; in experiment [10] it was 0%.

In the case of `COc1ccc(COc2cc(-n3cnc4ccccc43)sc2C(N)=O)cc1` [GSK1024304], the “%Inh” value in [1] is recorded as 1%; in experiment [2] it was 0%; in [3] it was 14%; in experiment [4] it was 0%; in experiment [5] it was 0%; in [6], 0%. Moreover, the “%Inh” value in [7] was found to be 18%; in [8] it was 18%; in experiment [9] it was 21%; in [10], 8%.

For `N#Cc1ccc(-c2cc(-c3c[nH]nc3-c3ccccn3)ccn2)cc1` [GW693028], the “%Inh” value is recorded as 3% in [1]; 0% in [2]; 12% in experiment [3]; 4% in [4]; 0% in experiment [5]; 0% in experiment [6]. Further, the “%Inh” value in experiment [7], in experiment [8], in experiment [9] and in experiment [10] was 0% each time.

As to `O=c1cc(N2CCOCC2)nc2n(Cc3cccc4ccccc34)ccn12` [GSK2333389], the “%Inh” value in experiment [1] is reported as 0%; in experiment [2], 0%; in experiment [3], 9%; in experiment [4], 10%; in experiment [5] it was 0%; in experiment [6] it was 0%. The “%Inh” value in [7] is reported as 0%; in experiment [8], 0%; in experiment [9], 21%; in experiment [10] it was 5%.

Consider `[2H]C([2H])(c1cccc(C(F)(F)F)c1C)n1ccn2c(=O)nc(N3CCOCC3)cc12` [GSK2336394], for which the “%Inh” value amounted to 0% in experiment [1]; 0% in experiment [2]; 9% in [3]; 0% in experiment [4]; 0% in experiment [5]; 0% in experiment [6]. Further, the “%Inh” value was found to be 0% in experiment [7], 0% in [8], 9% in [9] and 0% in experiment [10].

Take `C[C@@H](Oc1cc(-n2cnc3ccc(NC(=O)NC(C)(C)C)cc32)sc1C(N)=O)c1ccccc1Cl` [GSK346294]: the “%Inh” value came out at 0% in [1]; 0% in experiment [2]; 18% in [3]; 21% in [4]; 1% in [5]; 0% in [6]. The “%Inh” value in experiment [7] was 9%; in experiment [8], 0%; in [9] it was 26%; in experiment [10] it was 0%.

Consider `Fc1ccc(-c2ncn(CCCN3CCOCC3)c2-c2ccccn2)cc1` [SB-211742], for which the “%Inh” value in [1] is 0%; in [2], 0%; in experiment [3], 0%; in experiment [4], 0%; in experiment [5] it was 0%; in [6], 6%. The “%Inh” value in experiment [7] stood at 38%; in [8], 0%; in experiment [9] it was 0%; in experiment [10], 26%.

Turning to `CSc1ccc(-c2cc3ncnc(SCC(=O)O)c3s2)cc1`, the “%Inh” value in [1] amounted to 0%; in experiment [2], 2%; in experiment [3], 0%; in experiment [4] it was 0%; in experiment [5], 0%; in experiment [6], 33%. The “%Inh” value in [7] is 55%; in [8] it was 52%; in [9], 33%; in experiment [10], 22%.
